High-throughput results as filed in PubChem.
Tau FP inhib: blocks human tau fibril formation measured by polarization; P10636; K18 P301L tau heparin fibrillization, Alexa594 FP, 6 h; Potency, µM (top dose mostly 57.7 µM), actives largely listed as inhibitors; actives 0.39% (n = 280,000); AID 1468; further: nearly all actives have a fitted effect of over 55% in size
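Quantitative HTS format: compounds meet 15 uM recombinant K18 P301L tau and Alexa 594-tau tracer in 100 mM sodium acetate pH 7; 20 uM heparin triggers fibrillization at 37 C over 6 hr; FP gives the signal.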
Tau ThT inhib: blocks human tau fibril formation measured by thioflavin T. Potency, µM (series often up to 57.4 µM), actives largely listed as inhibitors. recombinant tau K18 P301L, heparin-induced fibrillization, ThT fluorescence. P10636. actives 2.1% (n = 270,000); further: nearly all actives have a fitted effect of over 55% in size
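Recombinant human tau K18 fragment […] carrying P301L, 15 uM unlabeled plus 0.24 uM Alexa 594-labeled, was fibrillized with 20 uM heparin in 100 mM sodium acetate pH 7 for 6 hr at 37 C; 30 uM ThT fluorescence read after 1 hr.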
TR SRC2 fluor cs: counter-screen for TRb-SRC2 inhibitors: fluorescence interference; TRb/SRC2 Texas Red total fluorescence interference; Potency, µM (doses to about 106 µM); actives 0.29% (n = 280,000); active means well fitted curve in either direction with a large enough effect; inconclusive means small, poorly fitted or top-dose-only effect
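Human TRβ ligand-binding domain (0.6 uM) and Texas Red SRC2 peptide (20 nM) in Tris buffer with 1 uM T3 and 5% DMSO were incubated with pinned compound for 5 hr at ambient temperature. Total fluorescence was computed as S + 2P (555/632 nm).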
TRb-SRC2 inh: TRbeta-SRC2 interaction inhibition. TRbeta-SRC2 peptide binding, fluorescence polarization; receptor liganded with 1 µM T3. actives 0.065% (n = 280,000). Potency, µM (doses to about 106 µM), actives largely listed as inhibitors. P10828; further: nearly all actives have a fitted effect of over 50% in size
Target sequence (P10828 whole entry, looked up): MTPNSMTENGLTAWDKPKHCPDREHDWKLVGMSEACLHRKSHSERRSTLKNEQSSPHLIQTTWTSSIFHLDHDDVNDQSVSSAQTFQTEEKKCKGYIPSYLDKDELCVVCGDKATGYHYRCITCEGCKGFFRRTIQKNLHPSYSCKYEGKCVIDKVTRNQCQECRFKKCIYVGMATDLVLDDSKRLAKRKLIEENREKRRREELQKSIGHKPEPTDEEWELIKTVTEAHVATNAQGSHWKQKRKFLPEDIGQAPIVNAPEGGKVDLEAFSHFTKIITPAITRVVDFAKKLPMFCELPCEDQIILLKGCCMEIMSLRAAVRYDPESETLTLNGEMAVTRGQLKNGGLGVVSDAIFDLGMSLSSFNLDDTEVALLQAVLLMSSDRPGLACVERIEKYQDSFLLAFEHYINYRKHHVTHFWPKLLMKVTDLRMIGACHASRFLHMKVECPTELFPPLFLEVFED
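Human TRb ligand-binding domain (0.6 uM) is mixed with 20 nM Texas Red SRC2 peptide and 1 uM T3; after compound addition and 5 hr at ambient temperature, polarization is measured and normalized to unbound and bound controls.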
GoLoco inh red: RGS12 GoLoco-Gai1 interaction inhibition; P63096; Gai1:RGS12 GoLoco peptide FP, rhodamine, 10 min; Potency, µM (doses to about 61.6 µM), usual class: inhibitors; actives 0.44% (n = 230,000); AID 880; active means well fitted inhibition curve with a large enough effect, not every such curve was filed as active; inactive means no such curve, though single readings can be large or run the other way; further: nearly all actives have a fitted effect of over 30% in size
Tau fluor counter: counter-screen for tau fibril formation inhibitors; tau K18 P301L (four-repeat tau fragment) Alexa594 fluorescence, heparin fibrillization; Potency, µM (series often up to 57.7 µM); actives 0.93% (n = 280,000); further: nearly all actives have a fitted effect of over 55% in size
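Human K18 P301L tau (15 uM unlabeled plus 0.24 uM Alexa 594-labeled, final) in 100 mM sodium acetate pH 7 was mixed with compound and 20 uM heparin and incubated 6 hr at 37 C.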
A number is an active result; i = inactive; ? = inconclusive; nt = no result given; ! = not active in a repeat; [ ] = another dose, or the depositor's remark. In the library only some 3.2% were active in any assay of this set; here they are far more common. Unless noted, the call rests on the fitted dose curve; in most records, active means well fitted curve in the direction sought with a large enough effect; inconclusive means small, poorly fitted or top-dose-only effect, or another doubt; inactive means no such curve, though single readings can be large; an effect the other way counts as inactive or inconclusive.

SMILES | Tau FP inhib | Tau ThT inhib | TR SRC2 fluor cs | TRb-SRC2 inh | GoLoco inh red | Tau fluor counter
O=C1NC(=O)C(=CN2CCc3ccccc32)C(=O)N1 | ? | 10µM | i | i | i | i
O=CC(Br)P(=O)(N1CCOCC1)N1CCOCC1 (stereo not drawn) | 25µM | 10µM | i | i | i | ?
O=c1[nH]c(=S)[nH]c(O)c1N=Nc1ccc(S(=O)(=O)N2CCOCC2)cc1 | i | ? | i | i | i | i
CCOP(=O)(NC(C)C)Oc1ccc(S(C)=O)c(C)c1 (stereo not drawn) | nt | nt | i | i | nt | nt
O=C(Cn1cc(C(=O)c2ccccc2)c2ccccc21)Nc1ccc(Br)cc1 | i | i | i | i | nt | ?
NCC(O)c1cc(O)c(O)cc1F (stereo not drawn) | ? | 11µM | i | i | i | i
CCOC(=O)C(Cl)Cc1cc(-n2nc(C)n(C(F)F)c2=O)c(F)cc1Cl (stereo not drawn) | nt | nt | i | i | nt | nt
CN(C)c1ccc(NC(=O)c2sc3nc4c(cc3c2N)N2CCC4CC2)cc1 | i | ? | 14µM[quencher] | i | nt | ?
O=P(OCC(Br)CBr)(OCC(Br)CBr)OCC(Br)CBr (stereo not drawn) | nt | nt | i | i | nt | nt
Cc1ccc2oc(-c3ccccc3)cc(=O)c2c1 | ? | ? | i | i | i | i
Cc1cc(C=C2C(=O)N(C)C(=S)N(C)C2=O)c(C)n1C1CCCC1 | ? | 25µM | i | i | i | ?
N#CC(=Cc1ccc(O)c(O)c1)C(N)=S | ? | ? | i | i | i | i
CC(=O)N1CCCSC1=Nc1ccccc1 | i | i | i | i | i | i
N#CC(C#N)=Cc1ccc(O)c(O)c1 | ? | 14µM! | i | i | i | i
CC(=O)OC1CC(OC(C)=O)[C@]2(C)C(CC(OC(C)=O)[C@]3(C)C2CC[C@@]2(C)C(c4ccoc4)C[C@H]4O[C@]432)C1(C)C (stereo partly drawn) | i | i | i | i | i | i
COc1cc(CC2(CCc3ccncc3)C(=O)NC(=O)NC2=O)cc(OC)c1OC | i | i | i | i | i | i
O=c1c2ccccc2nc(CSc2ncnc3nc[nH]c23)n1-c1ccccc1 | i | i | i | i | i | i
COC(=O)/C=C(\C)OP(=O)(OC)OC | nt | nt | i | i | nt | nt
Nc1c(C(=O)Nc2ccc(F)c(Cl)c2)sc2nc3c(cc12)N1CCC3CC1 | i | ? | i | i | nt | ?
C[C@@]12CC[C@H]3[C@H](CCC4=CC(=O)CC[C@H]43)[C@H]1CC[C@H]2OC1(O)C(=O)c2ccccc2C1=O | nt | nt | nt | nt | i[14.2 µM] | nt
OC(Cn1cncn1)(c1ccc(F)cc1)c1ccccc1F (stereo not drawn) | nt | nt | i | i | nt | nt
O=C(N=Nc1c(O)[nH]c(=O)[nH]c1=O)C1COc2ccccc2O1 (stereo not drawn) | ? | 28.2µM | i | i | i | i
CN1C(=O)C(Cc2c[nH]c3ccccc23)C(=O)N(C)C1=O | ? | 22.4µM | i | i | i | i
CC[C@]1(O)CC(O[C@@H]2CC(N(C)C)C(O)C(C)O2)c2c(cc3c(c2O)C(=O)c2c(O)cccc2C3=O)C1C(=O)OC (stereo partly drawn) | i | 8.9µM | i | i | i | ?
CCCSC(=O)N(CCC)CCC | nt | nt | i | i | nt | nt
SMILES | Tau FP inhib | Tau ThT inhib | TR SRC2 fluor cs | TRb-SRC2 inh | GoLoco inh red | Tau fluor counter
CC1=NN(c2ccccc2)C(=O)C1/C=C1\C(=O)NC(=O)N(c2ccc(C)c(C)c2)C1=O (stereo not drawn) | i | 11µM | i | i | i | i
O=S(=O)(Cl)c1ccccc1 | nt | nt | i | i | i | nt
O=C1NC(=O)C(=Cc2ccccc2Oc2ccc(F)cc2)C(=O)N1 | i | ? | i | i | i | i
O=C(Nc1ccc(Br)cc1)c1cc(Br)cc(Br)c1O | i | 12.6µM | i | i | i | ?
O=c1[nH]c(=S)[nH]c(O)c1N=Nc1ccc2c(c1)OCCO2 | i | 2.24µM | i | i | i | i
CN(C)[C@@H]1C(=O)C(C(N)=O)=C(O)[C@]2(O)C(=O)C3=C(O)c4c(O)cccc4[C@@](C)(O)[C@H]3[C@H](O)[C@@H]12 | nt | nt | i | i | 5.6µM | nt
CN(C)c1nc(=O)n(C2CCCCC2)c(=O)n1C | nt | nt | i | i | nt | nt
CCC(C)(C)c1ccc(O)cc1 | nt | nt | i | i | 8.9µM! | nt
CN1C2CCC1/C(=C/c1ccccn1)C(=O)/C2=C\c1ccccn1 | ? | 4.5µM | i | i | i | i
O=C1NC(=O)C(=Cc2cc3c(cc2[N+](=O)[O-])OCO3)C(=O)N1 | 28µM | 13µM | i | i | i | i
CCCCCCCCCCCCCCC(Br)C(=O)O (stereo not drawn) | nt | nt | i | i | nt | nt
